Experimental data reported in PubChem BioAssay.
Some of the results follow. Inconclusive results are not listed. Active and inactive are the calls of the source.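 Rule for the calls, unless noted: active = thallium entry rate above the same plate's blocked-transporter control wells by more than 3 SD; inconclusive = the two repeat wells disagree; inactive = the rest.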

Experiments:
[1] = molecular target: Solute carrier family 12 member 5 (Homo sapiens) (UniProt Q9H2X9); test: retest of KCC2 transport modulators without sodium – cell-based, HEK293 KCC2, thallium flux, secondary assay, confirmation (AID 1713;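 active = thallium flux slope above the same plate's solvent-only control mean plus 3 SD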); conditions: FluoZin2 fluorescence, at 10 µM, stronger effect = higher value
Solute carrier family 12 member 5 (Homo sapiens), sequence (Q9H2X9 whole entry, looked up): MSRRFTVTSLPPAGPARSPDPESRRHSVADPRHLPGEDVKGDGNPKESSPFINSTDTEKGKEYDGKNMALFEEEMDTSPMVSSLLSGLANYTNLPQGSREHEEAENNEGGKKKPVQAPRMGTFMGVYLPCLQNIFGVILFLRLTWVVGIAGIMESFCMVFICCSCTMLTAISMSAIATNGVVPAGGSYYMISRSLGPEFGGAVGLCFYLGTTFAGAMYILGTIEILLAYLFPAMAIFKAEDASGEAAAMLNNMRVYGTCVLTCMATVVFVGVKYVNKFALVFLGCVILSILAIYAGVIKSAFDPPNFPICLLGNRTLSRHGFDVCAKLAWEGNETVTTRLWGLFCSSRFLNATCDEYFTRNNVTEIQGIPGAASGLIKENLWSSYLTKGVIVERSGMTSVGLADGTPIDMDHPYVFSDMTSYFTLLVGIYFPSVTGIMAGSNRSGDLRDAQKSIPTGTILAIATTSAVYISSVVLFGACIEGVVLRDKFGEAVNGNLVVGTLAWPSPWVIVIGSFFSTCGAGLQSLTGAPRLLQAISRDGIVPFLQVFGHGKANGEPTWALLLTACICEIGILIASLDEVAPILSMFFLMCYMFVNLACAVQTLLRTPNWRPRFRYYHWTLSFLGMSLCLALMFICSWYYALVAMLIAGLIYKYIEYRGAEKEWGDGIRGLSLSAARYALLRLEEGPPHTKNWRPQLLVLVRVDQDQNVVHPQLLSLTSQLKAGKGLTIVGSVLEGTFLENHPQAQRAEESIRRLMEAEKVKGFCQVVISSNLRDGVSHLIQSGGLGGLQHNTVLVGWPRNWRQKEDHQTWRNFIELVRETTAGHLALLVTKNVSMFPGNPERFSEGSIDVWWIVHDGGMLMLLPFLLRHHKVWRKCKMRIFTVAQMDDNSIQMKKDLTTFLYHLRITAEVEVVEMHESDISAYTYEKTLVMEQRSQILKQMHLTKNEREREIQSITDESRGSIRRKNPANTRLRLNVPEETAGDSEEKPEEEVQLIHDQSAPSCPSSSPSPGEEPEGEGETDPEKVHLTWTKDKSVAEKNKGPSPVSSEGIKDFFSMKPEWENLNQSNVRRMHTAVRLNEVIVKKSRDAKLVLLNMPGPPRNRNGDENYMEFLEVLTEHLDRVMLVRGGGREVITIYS

[2] = PubChem AID 1714; conditions: HEK293-KCC2 + bumetanide/ouabain, thallium flux FluoZin2; at 10 µM; stronger effect = higher value;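 note: raw slope of fluorescence over initial fluorescence between 10 and 20 s after thallium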
[3] = compound effects on native HEK Tl+ uptake – HEK cells, counterscreen 1, counter-screen for KCC2 modulator project, confirmation (AID 1716;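 active = thallium flux rate significantly above the same plate's solvent-only control wells, beyond their mean plus 3 SD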); conditions: HEK293 parental cells, thallium flux FluoZin2, ouabain; at 10 µM; baseline-ratio fluorescence slope, 10–20 s after thallium
[4] = molecular target: Solute carrier family 12 member 5 (Homo sapiens) (UniProt Q9H2X9); test: modulation of KCC2 thallium flux in HEK cells – cell-based, ouabain, retest, confirmation (AID 1717;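 active = thallium flux slope beyond 3 SD from same-plate DMSO control mean in most replicates, usually higher, sometimes lower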;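 note: slope of initial-normalized fluorescence between seconds 10 and 20 after thallium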); conditions: HEK293-KCC2, thallium flux FluoZin2 fluorescence, at 10 µM, bidirectional: low = inhibitor, high = activator
[5] = native HEK Tl+ uptake effects, second counter-screen – HEK cells, counterscreen 2, counter-screen for KCC2 modulator project, confirmation (AID 1718;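 active = thallium flux slope above the same plate's solvent-control mean plus 3 SD in both duplicate wells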;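 note: run without ouabain in cells lacking the KCC2 cotransporter; slope of fluorescence scaled to its starting value between 10 and 20 s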); conditions: HEK293 parental, thallium flux FluoZin-2 fluorescence slope; at 10 µM
[6] = molecular target: Solute carrier family 12 member 5 (Homo sapiens) (UniProt Q9H2X9); test: retest of KCC2 transport modulation, ouabain-free – cell-based, HEK293 KCC2, thallium flux, FluoZin2, secondary assay 2, confirmation (AID 1715;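 active = thallium flux slope more than 3 SD above or below the plate's solvent-only control mean, mostly below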;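 note: raw slope with 0.1% DMSO as baseline and bumetanide as block control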); conditions: HEK293-KCC2, thallium flux FluoZin2 fluorescence; at 10 µM; actives lie on both sides; F/F0 rise rate, 10–20 s post-thallium
[7] = inhibitors of TNFa-induced NFkB p65 translocation, primary screen, imaging, HUVEC, MLSMR starter and 10KST1 sets (AID 438;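 active = inhibition above 20% together with a positive visual image hit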;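 note: compound added about 3h40 before a 20 min TNFalpha stimulation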;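 for inhibition: signal is the nuclear over cytoplasmic p65 intensity ratio per well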); conditions: HUVEC TNFa-induced p65 nuclear translocation; cell count: measured here: nuclei count (cytotoxicity indicator), at 2.08 µM; inhibition: at 2 µM, stronger effect = higher value, 0% TNFa-plus-vehicle, 100% no-TNFa wells
[8] = reduction of polyQ htt aggregates in cells – imaging, exon1htt(103Q)mCFP cells, high-content imaging, primary screen (AID 483;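 active = visual image review flags a hit and inhibition of aggregation exceeds 20%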;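 note: compound exposure lasted 3 days before fixation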;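 for nuclei count: percent of the per-plate median nuclei count of sample wells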); conditions: exon1htt(103Q)mCFP cell line, aggregate imaging, at 2 µM; inhibition of aggregation: stronger effect = higher value; nuclei count: measured here: cell count, toxicity
[9] = endothelial E-selectin expression blockers – imaging, HUVEC, immunofluorescence, MLSMR starter and 10KST1 sets, primary screen (AID 487;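 active = visually confirmed hit in the image check and inhibition above 20%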;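 for inhibition: signal is fraction of cell area covered by stained E-selectin grains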;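 for nuclei count: 100% = median nuclei count of all wells on the same plate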); conditions: HUVEC TNFalpha-induced E-selectin immunofluorescence imaging, at 2 µM; inhibition: stronger effect = higher value; nuclei count: measured here: cell number, toxicity
[10] = molecular target: Voltage-gated potassium channel subunit beta-2 (Rattus norvegicus) (UniProt P62483); test: inhibitors of rat Kvbeta2 reductase activity – biochemical, NADPH fluorescence, primary screen (AID 622;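 active = fluorescence slope higher than the sample average by over 3 SD, cut at about -0.22 in these data, passing the limit was not always enough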;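 note: slope of raw intensity against log time taken from 70 to 1610 s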); conditions: recombinant KvBeta, 4-cyanobenzaldehyde reduction, at 10 µM, stronger effect = higher value
Voltage-gated potassium channel subunit beta-2 (Rattus norvegicus), sequence (P62483 whole entry, looked up): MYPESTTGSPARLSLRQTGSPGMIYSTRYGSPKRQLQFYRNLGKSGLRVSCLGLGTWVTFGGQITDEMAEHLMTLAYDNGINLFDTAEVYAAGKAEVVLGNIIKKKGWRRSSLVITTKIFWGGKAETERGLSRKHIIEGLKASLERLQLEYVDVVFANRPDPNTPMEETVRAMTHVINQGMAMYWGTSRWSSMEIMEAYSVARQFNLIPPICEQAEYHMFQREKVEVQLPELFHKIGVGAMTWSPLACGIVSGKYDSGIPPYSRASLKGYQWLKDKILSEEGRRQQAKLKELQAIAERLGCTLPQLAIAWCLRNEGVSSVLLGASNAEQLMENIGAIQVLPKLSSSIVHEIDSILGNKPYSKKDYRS

[11] = molecular target: Voltage-gated potassium channel subunit beta-2 (Rattus norvegicus) (UniProt P62483); test: enhancers of rat Kvbeta2 NADPH turnover – biochemical, NADPH fluorescence, primary screen (AID 623;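 active = NADPH fluorescence slope more negative than the mean of all samples by about 3 SD, 99.7% confidence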;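 note: fluorescence intensity change per second fitted from 20 to 320 s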); conditions: Recombinant KvBeta, NADPH fluorescence decrease slope, 10 min; at 10 µM; stronger effect = lower value
[12] = molecular target: Alpha-2C adrenergic receptor (Homo sapiens) (UniProt P18825); test: compounds altering alpha2C-coupled GIRK flux – cell-based, HEK293 alpha2C/GIRK1/2, thallium flux, primary screen (AID 624;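 active = fluorescence slope after compound addition differing from the mean of all screened samples at 99.7% confidence, in either direction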;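 note: slope of fluorescence ratio to pre-addition baseline per second over 15 to 24 s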); conditions: thallium flux BTC fluorescence, at 10 µM, actives lie on both sides
Alpha-2C adrenergic receptor (Homo sapiens), sequence (P18825 whole entry, looked up): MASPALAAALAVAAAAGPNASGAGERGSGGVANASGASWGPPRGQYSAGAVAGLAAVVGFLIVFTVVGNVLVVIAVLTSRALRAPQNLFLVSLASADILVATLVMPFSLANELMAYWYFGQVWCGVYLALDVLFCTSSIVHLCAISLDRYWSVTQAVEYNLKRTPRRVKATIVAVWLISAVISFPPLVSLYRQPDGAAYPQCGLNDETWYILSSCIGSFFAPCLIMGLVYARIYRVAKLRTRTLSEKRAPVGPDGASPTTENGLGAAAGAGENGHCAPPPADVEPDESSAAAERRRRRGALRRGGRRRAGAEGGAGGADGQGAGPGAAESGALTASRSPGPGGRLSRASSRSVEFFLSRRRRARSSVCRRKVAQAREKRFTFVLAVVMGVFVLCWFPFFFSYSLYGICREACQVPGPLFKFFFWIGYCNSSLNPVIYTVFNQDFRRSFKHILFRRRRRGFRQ

[13] = blockers of RIG-like receptor reporter activation – cell-based, Sendai virus stimulus, luciferase, 10K MLSCN set, TLR/RLR signaling modifier project, primary screen (AID 602276;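 active = inhibition at or above 50% at 10 µM; inactive = inhibition below 50%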;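 note: firefly luciferase from ISG56 promoter only with Renilla not read in this screen; 0% = Sendai virus plus DMSO and 100% = medium plus DMSO without virus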); conditions: HEK293 RL24 IRF3 luciferase reporter, at 10 µM, stronger effect = higher value
[14] = TLR3 IRF3 reporter activation blockers – cell-based, poly I:C stimulus, luciferase, 10K MLSCN set, primary screen (AID 602277;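 active = inhibition of the reporter signal at or above 50%; inactive = inhibition below 50%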); conditions: HEK293-TLR3 RL24 IRF3 luciferase reporter, at 10 µM, stronger effect = higher value

Cc1ccc(C)c(NC(=S)NNC(=S)Nc2ccc(C(C)C)cc2)c1
normalised thallium flux (F/F0 slope) [1]: 0.0145 (inactive)
normalized thallium flux [2]: 0.00979 (active)
thallium flux rate (normalised fluorescence) [3]: 0.0112 (active)
raw Tl+ flux slope (below DMSO = inhibition, above = activation) [4]: 0.0152 (active)
thallium flux slope [5]: 0.0121 (inactive)

Fc1ccc(COc2cccc(-c3n[nH]c(=S)o3)c2)cc1
normalised thallium flux (F/F0 slope) [1]: 0.0171 (inactive)
normalized thallium flux [2]: 0.101 (active)
thallium flux rate (normalised fluorescence) [3]: 0.0348 (active)
raw Tl+ flux slope (below DMSO = inhibition, above = activation) [4]: 0.042 (active)
thallium flux slope [5]: 0.0338 (active)

Cn1c(CCCOc2ccc(Cl)cc2Cl)n[nH]c1=S
normalised thallium flux (F/F0 slope) [1]: 0.00558 (inactive)
normalized thallium flux [2]: 0.00856 (active)
normalized thallium flux [6]: 0.0217 (active)
raw Tl+ flux slope (below DMSO = inhibition, above = activation) [4]: 0.0131 (active)
thallium flux slope [5]: 0.00939 (inactive)

Cc1c(C(=O)NC(=S)NCc2cccnc2)oc2ccccc12
normalised thallium flux (F/F0 slope) [1]: 0.025 (active)
normalized thallium flux [2]: 0.0479 (active)
thallium flux rate (normalised fluorescence) [3]: 0.028 (active)
raw Tl+ flux slope (below DMSO = inhibition, above = activation) [4]: 0.0308 (active)
thallium flux slope [5]: 0.0284 (active)

O=C(Cc1csc(Nc2nc(=S)[nH]c3ccccc23)n1)NCCCN1CCN(c2cccc(Cl)c2)CC1
normalised thallium flux (F/F0 slope) [1]: 0.0134 (active)
normalized thallium flux [2]: 0.0417 (active)
normalized thallium flux [6]: 0.0374 (inactive)
raw Tl+ flux slope (below DMSO = inhibition, above = activation) [4]: 0.0417 (active)
thallium flux slope [5]: 0.0172 (active)

Oc1c(Cl)cc(Cl)c(Cl)c1Cc1c(O)c(Cl)cc(Cl)c1Cl
normalised thallium flux (F/F0 slope) [1]: 0.0104 (inactive)
normalized thallium flux [2]: 0.0366 (active)
normalized thallium flux [6]: 0.0364 (inactive)
thallium flux slope [5]: 0.0102 (inactive)

CS(=O)(=O)N(CC(=O)N1CCN(c2ccc(F)cc2)CC1)C1CCCCC1
normalised thallium flux (F/F0 slope) [1]: 0.00629 (inactive)
normalized thallium flux [2]: 0.00489 (inactive)
thallium flux rate (normalised fluorescence) [3]: 0.00762 (inactive)
raw Tl+ flux slope (below DMSO = inhibition, above = activation) [4]: 0.0176 (active)
thallium flux slope [5]: 0.0102 (inactive)

COc1cccc(NC(=S)NC(=O)c2c(Cl)c(C)nn2C)c1
normalised thallium flux (F/F0 slope) [1]: 0.0264 (active)
normalized thallium flux [2]: 0.063 (active)
thallium flux rate (normalised fluorescence) [3]: 0.0727 (active)
raw Tl+ flux slope (below DMSO = inhibition, above = activation) [4]: 0.066 (active)
thallium flux slope [5]: 0.0309 (active)

CSc1ncnc2sc(C)c(C)c12
normalised thallium flux (F/F0 slope) [1]: 0.00741 (inactive)
normalized thallium flux [2]: 0.0121 (active)
normalized thallium flux [6]: 0.0306 (inactive)
thallium flux rate (normalised fluorescence) [3]: 0.0146 (active)
thallium flux slope [5]: 0.0129 (active)

Cc1cc(C(=O)NNC(=S)Nc2ccccc2C)cs1
normalised thallium flux (F/F0 slope) [1]: 0.00983 (inactive)
normalized thallium flux [2]: 0.0117 (active)
normalized thallium flux [6]: 0.0323 (inactive)
raw Tl+ flux slope (below DMSO = inhibition, above = activation) [4]: 0.0239 (inactive)
thallium flux slope [5]: 0.0109 (inactive)

O=C(C1CCN(c2nnc(-n3cccc3)s2)CC1)N1CCc2ccccc2C1
cell count [7]: 479
inhibition [7]: -5% (inactive)
inhibition of aggregation [8]: -15.5% (inactive)
nuclei count [8]: 65.3%
inhibition [9]: -9.9% (inactive)
nuclei count [9]: 104%
fluorescence slope [10]: -0.605 (inactive)
NADPH fluorescence slope [11]: -3.9e-05 (inactive)
slope [12]: 0.00552 (inactive)
normalised thallium flux (F/F0 slope) [1]: 0.00728 (inactive)
normalized thallium flux [2]: 0.00506 (inactive)
normalized thallium flux [6]: 0.0245 (active)
thallium flux rate (normalised fluorescence) [3]: 0.00773 (inactive)
thallium flux slope [5]: 0.0107 (inactive)
inhibition [13]: 0.226% (inactive)
inhibition [14]: 24.9% (inactive)
